Screens as filed in PubChem.
gsp ag = agonists of gsp mutant (McCune-Albright syndrome). gsp mutant cells, cAMP HTRF, 30 min. Potency, µM (top dose mostly 76.9 µM), without a hit: at the top dose activation (cAMP increase), usual class: activators. hit rate 0.13% among 340,000. AID 624287; active = well fitted activation curve with a large enough effect; inconclusive = small, poorly fitted or top-dose-only effect, or another doubt; inactive = no such curve, though single readings can be large or run the other way; cell line not stated here;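 note: phosphodiesterase inhibitor Ro 20-1724 added with compounds to block cAMP breakdown; potency is the fitted concentration of half-maximal effect; nearly all actives have a fitted effect of over 60% in size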
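Cells stably selected in G418 were plated at 2000/well, grown 16-24 hr, then given compounds in DMSO with the PDE inhibitor […] (300 uM solution added) for 30 min at 37C; cAMP was read by HTRF.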
IL2 activator = activators of IL-2; IL-2 activation reporter assay, cell-based qHTS; stimulated with anti-CD3/CD4/CD28 beads; in transgenic mouse T cells; activation, % (series mostly up to about 46 µM); hit rate 0.065% among 360,000; AID 652025; in the data active = activation above about 50%; inconclusive = mostly about 30% to 49%; note: 0% is about no effect
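Unstimulated transgenic mouse T cells preincubated 60 min with compound, then stimulated with anti-CD3/anti-CD4-coated beads plus anti-CD28 for 18 h at 37 degrees C. IL-2 response read as EGFP and DsRed fluorescence by plate cytometry.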
mIDH1 inhibitor = inhibitors of human mutant IDH1 R132H; AID 602179; IDH1-R132H enzyme, NADPH consumption, diaphorase/resazurin fluorescence; O75874; Potency, µM (highest dose often 76.6 µM), without a hit: at the top dose activity change, negative = inhibition, usual class: inhibitors; hit rate 0.093% among 390,000; note: potency is the fitted concentration of half-maximal effect; % is set by controls: 0 for no effect and ±100 for the full control effect; nearly all actives have a fitted effect of over 65% in size
Target sequence (O75874 whole entry R132H, stated change not applied): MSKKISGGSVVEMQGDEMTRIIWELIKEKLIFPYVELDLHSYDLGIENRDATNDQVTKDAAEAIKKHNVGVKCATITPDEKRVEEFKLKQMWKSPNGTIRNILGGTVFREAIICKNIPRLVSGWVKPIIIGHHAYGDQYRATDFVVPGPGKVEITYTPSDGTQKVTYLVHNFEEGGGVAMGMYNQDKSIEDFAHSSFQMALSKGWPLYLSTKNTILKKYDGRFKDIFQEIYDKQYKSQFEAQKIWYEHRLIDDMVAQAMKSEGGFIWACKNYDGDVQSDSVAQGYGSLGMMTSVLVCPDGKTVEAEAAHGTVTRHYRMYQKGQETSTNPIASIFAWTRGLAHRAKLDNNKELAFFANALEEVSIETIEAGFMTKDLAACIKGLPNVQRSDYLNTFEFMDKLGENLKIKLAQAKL
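IDH1-R132H (0.5 ug/mL) preincubated 30 min with compound, then NADPH (0.016 mM) and alpha-KG (2 mM) added; 80 min at RT, pH 7.5. Remaining NADPH coupled via diaphorase/resazurin to fluorescence (540/590 nm); concentration-response curves normalized to no-enzyme control.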
gsp antag = antagonists of gsp mutant (McCune-Albright syndrome); gsp-mutant cells, cAMP HTRF, 30 min; Potency, µM (top dose mostly 76.9 µM), for inactives: top-dose activity change, negative = inhibition, actives largely listed as inhibitors; hit rate 0.4% among 340,000; AID 624288; calls by dose curve; cell line not stated here;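 note: intracellular cAMP measured with PDE inhibitor Ro 20-1724 present during compound exposure; potency is the fitted concentration of half-maximal effect; % is set by controls: 0 for no effect and ±100 for the full control effect; nearly all actives have a fitted effect of over 65% in size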
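HTRF cAMP measurement after 30 min RT detection following 30 min, 37C compound treatment alongside […] (added as 300 uM solution) in G418-selected cells seeded at 2000/well and grown 16–24 h.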
BRCA1 expr up = activators of BRCA1 expression; MCF7-BRCA1-FFLuc reporter, luminescence, 48 h; response scale: scaled: vehicle 0%, 10 µM genistein 100%; Potency, µM (doses to about 46.1 µM), without a hit: at the top dose activation, usual class: activators; hit rate 1.1% among 380,000; note: potency is the fitted concentration of half-maximal effect; nearly all actives have a fitted effect of over 80% in size
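Cells: MCF7-BRCA1-FFLuc, 2000/well. Exposure: 48 h, 37 °C, 5% CO2. Read: luminescence, 15 min post-substrate. Controls: genistein 10 microM (maximal activation), DMSO (neutral).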
Resorufin autofl = interferes with resorufin fluorescence in IDH1 counter-screen. shares compounds with mIDH1 inhibitor. Resorufin detection reagent fluorescence interference, cell-free. inhibition of signal, % at 51.2 µM. 750 tested, under 10 active. AID 623980;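 note: 0% = wells with normal resorufin and full inhibition = wells lacking resorufin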
IDH1 WT = inhibits human wild-type IDH1, mutant selectivity check; shares compounds with mIDH1 inhibitor; WT IDH1 enzyme, NADPH diaphorase/resazurin fluorescence; Potency, µM (series often up to 115 µM), for inactives: at the highest dose activity change, negative = inhibition, hits mostly inhibitors; hit rate 9% among 750;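 note: potency is the fitted concentration of half-maximal effect; 0% = full WT IDH1 enzyme control and full inhibition = no enzyme wells; nearly all actives have a fitted effect of over 55% in size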
Target sequence (O75874 whole entry, looked up): as the sequence (O75874 whole entry R132H, stated change not applied) above, with H132R counted along it
IDH1 R132H conf = mutant IDH1 (human) inhibition, confirmed; shares compounds with mIDH1 inhibitor; IDH1 R132H enzyme, NADPH diaphorase/resazurin fluorescence; Potency, µM (highest dose often 76.6 µM), for inactives: at the top dose activity change, negative = inhibition, usual class: inhibitors; hit rate 83% among 750; note: potency is the fitted concentration of half-maximal effect; nearly all actives have a fitted effect of over 50% in size
* hit, by the source's call; u = inconclusive; x = no result shown; [ ] = dose if it differs, or a comment. A selection: hits, their analogues and other compounds. The true share with any hit is near 1.5%. Unless noted, calls come from the whole dose curve; as a rule, active = well fitted curve in the direction sought with a large enough effect; inconclusive = small, poorly fitted or top-dose-only effect, or another doubt; inactive = no such curve, though single readings can be large; an effect the other way counts as inactive or inconclusive.

SMILES	gsp ag	IL2 activator	mIDH1 inhibitor	gsp antag	BRCA1 expr up	Resorufin autofl	IDH1 WT	IDH1 R132H conf
CC[C@@H](CCC=C(C)C)C(=O)N(Cc1ccccc1)c1ccccc1	9%	-2	u	-9%	0%	0	u	16µM*
Cc1cc(-c2ccc(S(=O)(=O)NCc3ccc(Cl)cc3)cc2)on1	8%	0	-5%	x	-10%	x	x	x
C[C@H]1CN([C@@H](C)CO)C(=O)c2cccc(NC(=O)Nc3ccc(C(F)(F)F)cc3)c2O[C@@H]1CN(C)S(=O)(=O)c1ccccc1	x	-1	u	-6%	-69%	2	-14%	u
Cc1ccc(S(=O)(=O)N(C)CC(=O)N(C)CCOc2ccccc2)cc1	-92%	-2	0%	x	-3%	x	x	x
COc1cc(SC#N)ccc1N=Cc1c(C)[nH]n(-c2ccc(Cl)cc2)c1=O	-17%	3	u	0%	-64%	-1	1%	45µM*
CC(C)CNc1ncnc2nc[nH]c12	x	x	x	x	21%	x	x	x
CCC(C)NC(=O)c1cc(Sc2cccc(Cl)c2)nc2ccccc12 (configuration not stated)	x	x	10%	x	x	x	x	x
Cn1c(=S)[nH]c2cc(C(=O)N3CCN(C(=O)c4ccccc4)CC3)ccc2c1=O	x	x	x	x	0%	x	x	x
CCC1C2CN(C(C)=O)CC=C2C(C#N)=C(N)C1(C#N)C#N (configuration not stated)	27%	-2	u	2%	0%	-8	38%	45µM*
Cc1ccc(C2C3CSCC=C3C(C#N)=C(N)C2(C#N)C#N)cc1 (configuration not stated)	-26%	2	u	-5%	-4%	0	-6%	40µM*
CCOC(=O)CNC(=O)/C=C/c1ccc2c(c1)OCO2	-2%[15.4 µM]	0	12%	-4%	70%	x	x	x
c1ccc2c(N=NN3CCCCC3)ccnc2c1	x	x	x	x	-30%	x	x	x
O=C(NCc1cccs1)c1cc(-c2ccccc2)on1	-25%	1	12%	0%	5µM*	x	x	x
c1coc(CNc2nc(NCc3ccco3)c3ccccc3n2)c1	x	x	x	x	-65%	x	x	x
COc1cccc(NC(=O)c2sc3nc(C)c(C(=O)Nc4ccc(C)cc4C)c(-c4ccc(C)o4)c3c2N)c1	x	x	2%	x	x	x	x	x
CNC(=O)c1c(NC(=O)c2ccc(S(=O)(=O)N(C)c3ccccc3)cc2)sc2c1CCN(C(C)C)C2	u	62*	-7%	-18%	-9%	x	x	x
O=c1c2ccccc2nc2n1CCC2	2%	0	16µM*	11%	-37%	0	u	3%
COc1ccc(N(CC(=O)NCc2ccc3c(c2)OCO3)S(=O)(=O)c2ccc(O)c(C(=O)O)c2)cc1	-18%	-3	-5%	3%	-5%	x	x	x
CC(C)c1ccc(NC(=O)COc2ccccc2)cc1	-1%[15.4 µM]	0	6%	6%	u	x	x	x
NC(=O)c1ccc(NC(=O)c2cccc3c2OCCCO3)cc1	-3%[15.4 µM]	-3	2%	-6%	0%	x	x	x
O=C(CCS(=O)(=O)c1ccccc1)Nc1ccc(-c2nc3ccccc3s2)cc1	-13%[15.4 µM]	-3	-3%	7%	u	x	x	x
Cc1ccc(-c2nn3c(-c4ccccc4C)nnc3c3ccccc23)cc1	x	x	40µM*	x	x	1	-2%	22µM*
COc1ccc(-c2csc(Nc3ncccc3C)n2)cc1OC	1%	0	6%	u	2.8µM*	x	x	x
COc1cccc(C=Nc2ccccc2C(=O)Nc2nccs2)c1OC	-18%	0	-4%	-1%	u	x	x	x
O=C(NC1CCCCC1)C(c1ccc(F)cc1)N(C(=O)c1cccs1)c1ccc2c(c1)OCO2 (configuration not stated)	-11%	-2	u	2%	-15%	0	-9%	7.9µM*
SMILES	gsp ag	IL2 activator	mIDH1 inhibitor	gsp antag	BRCA1 expr up	Resorufin autofl	IDH1 WT	IDH1 R132H conf
O=C(CSc1ccc(F)cc1)Nc1cccc(S(=O)(=O)N2CCOCC2)c1	-3%	0	-10%	-13%	-8%	x	x	x
O=C(NCc1ccco1)C(c1ccccc1)N(C(=O)Cc1cccs1)c1ccccc1F (configuration not stated)	0%	0	21µM*	u	-43%	-4	-1%	14µM*
COC(=O)c1c(NC(C)=O)sc(Cc2ccccc2)c1C	-37%	0	u	-11%	-15%	-6	5%	50µM*
Cc1ccc(-c2[nH]ncc2CNCc2ccccc2)cc1	x	x	x	x	-3%	x	x	x
CCCC(NC(=O)CCc1c(C)c2cc3c4c(oc3c(C)c2oc1=O)CCCC4)C(=O)O (configuration not stated)	u	0	41µM*	-17%	-41%	0	-9%	28µM*
CC(=O)Nc1nnc2n1CCS2	x	x	-4%	x	12%	x	x	x
CC(Oc1ccc(C#N)cc1)C(=O)N1CC=C(c2ccccc2)CC1 (configuration not stated)	u	0	-3%	0%	-32%	x	x	x
Cc1ccc(S(=O)(=O)N(C)c2ccc(C(=O)Nc3ccccn3)cc2)cc1	-27%	-5	5%	-28%	-8%	x	x	x
O=C(NCCCc1cnc[nH]1)NCCCN(Cc1ccc(Cl)cc1)c1ccc(Br)cn1	x	x	x	x	-29%	x	x	x
